Compound activity (PubChem)
AMA1 RON2 block = disrupts binding of P. falciparum AMA1 to RON2; 360,000 tested, 0.2% active; AlphaScreen AMA1-biotinylated RON2 peptide binding; Potency, µM (doses to about 58.2 µM), inactives show at the highest dose activity change, negative = inhibition, actives largely listed as inhibitors;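 also: 0% = vehicle wells and -100% = peptide control; nearly all actives have a fitted effect of over 45% in size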
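AMA1 (3D7) with his tag at 25 nM final met compounds first, then biotinylated RON2 peptide at 25 nM; detection used donor plus acceptor beads, 10 µg/mL apiece, read by AlphaScreen after 30 min at room temperature.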
Pf growth 96h = P. falciparum growth inhibition at 96 hours; P. falciparum luciferase reporter growth, 96 h; Potency, µM (doses to about 28.7 µM), for the others: at the top dose activity change, negative = inhibition, usual class: inhibitors; 320,000 tested, 6.9% active; AID 504834; also: % is scaled to controls: 0 for no effect and ±100 for the full control effect
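P. falciparum expressing integrated firefly luciferase, in erythrocytes at 2% hematocrit, 0.05% parasitemia, incubated with compounds 96 h at 37 C, 5% CO2. Growth inhibition read as loss of luminescence; two-generation exposure targets delayed-death apicoplast inhibitors.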
Pf growth 48h = inhibits P. falciparum growth in the first generation, 48 h; P. falciparum luciferase growth in erythrocytes, 48 h; Potency, µM (series often up to 28.7 µM), without a hit: at the top dose activity change, negative = inhibition, hits mostly inhibitors; 310,000 tested, 5.9% active; AID 504832; also: % is scaled to controls: 0 for no effect and ±100 for the full control effect
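Compounds are pin-transferred into medium, infected erythrocytes (2% hematocrit, 0.1% parasitemia final) are added, and plates sit one parasite generation at 37 C in 5% CO2. Detection reagent is then added and luminescence measured.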
NS1 inh = influenza NS1 inhibition. Potency, µM (highest dose often 46.1 µM), without a hit: at the top dose activity, positive = more growth. 270,000 tested, 0.4% active. AID 2326; calls by dose curve; also: actives are rising curves; nearly all actives have a fitted effect of over 50% in size
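Recovery from NS1-induced slow growth read by OD600 in budding yeast switched to galactose assay medium (pH 6.0, -URA) at 1:100 dilution. Compound 23 nl per well; the matching strain lacking NS1 serves as control.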
Sm TGR block = S. mansoni TGR enzyme inhibition. Potency, µM (top dose mostly 114 µM), inactives show top-dose activity change, negative = inhibition, hits mostly inhibitors. purified TGR, DTNB reduction, TNB absorbance 405 nm. Q962Y6. 360,000 tested, 3% active; also: % is scaled to controls: 0 for no effect and ±100 for the full control effect; nearly all actives have a fitted effect of over 60% in size
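Kinetic colorimetric format: TGR-catalysed, NADPH-driven DTNB reduction monitored via TNB absorbance. Enzyme dispensed at 20 nM; compound exposure 15 min at room temperature before reaction start.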
Numbers without * were called inactive; ? = inconclusive; · = no result shown; [ ] = another dose, or the depositor's remark. A selection: hits, their analogues and other compounds. The true share with any hit is near 11%. Unless noted, calls follow the shape of the dose curve; as a rule, active = well fitted curve in the direction sought with a large enough effect; inconclusive = small, poorly fitted or top-dose-only effect, or another doubt; inactive = no such curve, though single readings can be large; an effect the other way counts as inactive or inconclusive. Potency is read from the fitted curve at half-maximal effect.

SMILES | AMA1 RON2 block | Pf growth 96h | Pf growth 48h | NS1 inh | Sm TGR block
CC(=O)Nc1sc2c(c1C#N)CCN(Cc1ccccc1)C2 | 0% | 32% | 34% | 2% | -7%
Cc1ccc(S(=O)(=O)N2CCCCC2c2cccnc2)c(C)c1C (centres undefined) | 0% | 0.33µM* | ? | -10% | 13%
Cc1cc(C)c(S(=O)(=O)c2ccccc2Cl)c(=O)[nH]1 | -4% | ? | · | -2% | 1%
O=S(=O)(Nc1cccc2ncccc12)c1cccc(C(F)(F)F)c1 | -5% | -7% | ? | · | -9%
COc1ccc(C(=O)N(Cc2ccccc2)c2cccc(C)c2)c(OC)c1OC | -14% | ? | 0% | 3% | -11%
CC(=O)Nc1ccc(N2CCCC2)cc1 | -25% | · | ? | 4% | 35µM*
COc1ccc(-c2sc3cc(OC)c(OC)cc3c2C#CC2(O)CCCCC2)cc1 | -5% | ? | ? | · | 8.9µM*
Cc1cc(C)nc(Sc2ncnc(N)c2[N+](=O)[O-])n1 | 115% | -2% | ? | -2% | 4µM*
Cc1ccc2c(c1)nnn2C1CCN(S(=O)(=O)c2cccc(S(=O)(=O)N(C)C)c2)CC1 | 32% | ? | 10µM* | 8% | 5%
CC(C)(C)NC(=O)Cc1ccc(Cl)c(Cl)c1 | 17% | -4% | 0% | -3% | 16%
NC(=O)OC[C@@H]1[C@H](NC(=O)/C(=N/OCC(=O)O)c2csc(N)n2)C(=O)N1S(=O)(=O)O | · | 0.43µM* | ? | · | ·
CCOc1ccc(N(C)S(=O)(=O)c2ccc(C)c(C(=O)Nc3nnc(C4CC4)s3)c2)cc1 | -9% | ? | 4.1µM* | · | -3%
Cc1c2cnn(CC(=O)NCc3ccc(F)cc3)c(=O)c2c(C)n1Cc1cccc(Cl)c1 | · | · | · | · | -1%
COc1ccc(-n2c(-c3ccc(C)cc3)cc3c2CC(C)(C)CC3=O)c(OC)c1 | · | · | · | · | 9%
Cc1c(Cl)c([N+](=O)[O-])nn1CC(=O)NCc1ccco1 | 7% | 1.5µM* | 12% | 2% | 0%
CC(C)(C)c1cc(CCC(=O)NCC2CCCO2)cc(C(C)(C)C)c1O (centres undefined) | 0% | ? | -1% | 5% | 0%
O=[N+]([O-])/C(C(Cl)=C(Cl)Cl)=C(/Sc1ccccc1)N1CCCCC1 | 4% | ? | ? | 0% | 28µM*
C=CCOC(=O)C1=C(C)OC(N)=C(C#N)C1c1ccc2c(c1)OCO2 (centres undefined) | -3% | 10µM* | -27% | 19% | -12%
O=C(CN(C1CCCCC1)S(=O)(=O)c1ccccc1)NCc1ccco1 | -10% | 4.7µM* | -16% | 19% | 0%
CC(=O)Oc1ccc2c3c(c(=O)oc2c1C)CCCC3 | 4% | 0% | 3% | -3% | 9%
c1coc(CNc2nc(N3CCCCC3)nc3ccccc23)c1 | -5% | · | 6.6µM* | ? | ?
CCOC(=O)C1(CC2CCCCO2)CCN(C(=O)Nc2ccccc2SC)CC1 (centres undefined) | 0% | 12µM* | ? | -4% | 6%
Cc1nc(NC(=O)CCl)sc1C(=O)N(C)C | 4% | 21% | ? | 3% | 16µM*
Nc1sccc1C(=O)c1ccc(Cl)cc1 | -30% | ? | 142% | -19% | -13%
Nc1nonc1C(=O)N/N=C/c1cccc([N+](=O)[O-])c1 | 21% | 21% | -9% | -11% | 1%
SMILES | AMA1 RON2 block | Pf growth 96h | Pf growth 48h | NS1 inh | Sm TGR block
COc1ccccc1NC(=S)NNC(=O)c1nn(C)cc1Cl | 0% | 6.6µM* | ? | 10% | 8%
CCCc1cc(=O)[nH]c(SCC(=O)Nc2oc(C)c3c(C)n[nH]c(=O)c23)n1 | -18% | 8% | 23% | · | -21%
CC1=C(C(=O)Nc2cc(C(=O)N3CCN(c4cccc(C)c4)C(C)C3)ccc2C)SCCO1 (centres undefined) | -6% | 30% | ? | -1% | -9%
CN(CCCN1CCOCC1)Cc1cn(C)nc1-c1ccccc1F | 0% | 5.9µM* | 0% | -2% | -24%
COC1CCN(Cc2cn(Cc3ccccc3)nc2-c2cc3ccccc3o2)CC1 | 0% | 10µM* | 10µM* | -5% | 3%
COc1ccc(Cl)cc1NC(=O)CN1CCN(S(=O)(=O)c2ccc(F)cc2)CC1 | -17% | -9% | 3.7µM* | 3% | 6%
CCN(C(=O)COC(=O)c1c2c(nc3ccccc13)CCC2)c1c(N)n(Cc2ccccc2)c(=O)[nH]c1=O | -8% | · | · | · | ·
CCOc1ccc(NC(=O)/C(C=Nc2ccccc2)=C(\C)O)cc1 | -2% | 25% | 24% | -1% | -15%
CN(Cc1ccc(C(C)(C)C)cc1)C(=O)C1CSC2(C)CCC(=O)N12 (centres undefined) | 4% | ? | ? | · | 11%
CCOc1cc(C(=O)NCCc2ccc(S(N)(=O)=O)cc2)cc(OCC)c1OCC | 1% | ? | 2% | 3% | 3%
CC(=O)NC(NC(=S)Nc1ccc(N=Nc2ccccc2C)cc1C)C(Cl)(Cl)Cl (centres undefined) | -7% | 89% | ? | -11% | 1%
CC(C)(C)OC1NS(=O)(=O)OCC1NCOC(Cl)(Cl)Cl (centres undefined) | 23% | -22% | 31% | 8% | 0.45µM*
O=C(CN1CCc2ccccc2C1)N1CCN(S(=O)(=O)c2ccccc2)CC1 | -3% | -19% | -9% | 3% | 3%
COc1cc2c(cc1OC)CN(C(=O)Cc1c(F)cccc1Cl)CC2 | -7% | 5% | 0% | -14% | 0%
COc1ccc(NC(=O)CCc2c(C)nn(-c3ccc(N4CCCCC4)nn3)c2C)cc1Cl | · | · | · | · | -1%
CCCCCCCN1C(N(C)C)=NC[C@@H]1Cc1ccccc1 | 8% | ? | 4.7µM* | · | 0%
COCCCN1C(=O)c2[nH]nc(-c3ccccc3O)c2C1c1cccc(Cl)c1 (centres undefined) | 67% | 7.4µM* | 9.3µM* | ? | -1%
Cc1ccc(C)c(S(=O)(=O)N2CCN(C(=O)CCc3c[nH]c4ccccc34)CC2)c1 | -11% | ? | ? | · | -7%
COc1cc(C2CC(c3cccs3)=NN2C(=O)CCl)ccc1OC(F)F (centres undefined) | 4% | ? | ? | -15% | 7.9µM*
CCCCNN | · | · | · | -3% | ·
O=C(/C=C/c1cccc(C(F)(F)F)c1)Nc1cccc(C(F)(F)F)c1 | 36% | ? | 7.4µM* | -68% | -29%
CC(NC(=S)Nc1ccc([N+](=O)[O-])cc1)c1ccncc1 (centres undefined) | -6% | 0% | ? | 7% | 45µM*
CCOc1ccc(C(=O)NCC(=O)NCC(c2ccco2)N2CCCCC2)cc1OCC (centres undefined) | 83% | -18% | ? | · | -5%
COc1cccc(CN2C(=O)CN(C3CCCCC3)C(=O)C2c2ccc(OC)c(OC)c2)c1 (centres undefined) | · | · | · | · | 1%
